Reference: PMC7862700, “An all-to-all approach to the identification of sequence-specific readers for epigenetic DNA modifications on cytosine”

Legend:
Test in all cases: DAPPL (digital affinity profiling via proximity ligation, sequencing); 10 mM Tris-HCl pH 7.5, 50 mM NaCl, 1 mM DTT, 4% glycerol, room temperature, 30 min; GST-TFs on glutathione beads, 16-mer random dsDNA library, 0.1% formaldehyde crosslink after washing; high values mean tight binding
FLI1 = biological target: T1, FLI1 (Homo sapiens, UniProt Q01543 1-452); conditions: protein: recombinant; tags: N-terminal GST; dsDNA, one strand shown
T1 sequence: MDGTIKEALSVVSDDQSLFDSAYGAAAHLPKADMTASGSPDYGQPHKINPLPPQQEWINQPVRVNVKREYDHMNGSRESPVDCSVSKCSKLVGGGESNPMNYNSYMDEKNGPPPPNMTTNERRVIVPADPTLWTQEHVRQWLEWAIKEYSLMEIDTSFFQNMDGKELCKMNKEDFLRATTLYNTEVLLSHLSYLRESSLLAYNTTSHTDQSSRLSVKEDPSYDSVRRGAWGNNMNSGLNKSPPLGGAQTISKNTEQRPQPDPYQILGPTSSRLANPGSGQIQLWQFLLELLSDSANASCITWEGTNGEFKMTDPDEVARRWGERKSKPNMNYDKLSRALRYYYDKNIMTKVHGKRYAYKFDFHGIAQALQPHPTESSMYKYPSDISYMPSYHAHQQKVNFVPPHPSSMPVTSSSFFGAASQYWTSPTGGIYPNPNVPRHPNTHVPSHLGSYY
How it was run: (§1)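 The binding signal reported is, for every hexamer, its read frequency for a factor over its read frequency for the tag-only sample. Reads came from pools of yeast-expressed, GST-fused human transcription factors on glutathione beads, barcoded with DNA and mixed with that sample, which were incubated with 200 nmole of a random double-stranded 16-mer DNA library in Tris/NaCl/DTT/glycerol buffer at room temperature for 30 min. After washing, the pools were crosslinked with 0.1% formaldehyde, proximity-ligated with BsaI/T4 ligase for 1 h at 37 °C, PCR-amplified and sequenced on an Illumina NextSeq500.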

ELK1 = biological target: T2, ELK1 (Homo sapiens, UniProt P19419 1-428); conditions: protein: recombinant; tags: N-terminal GST; dsDNA, one strand shown
T2 sequence: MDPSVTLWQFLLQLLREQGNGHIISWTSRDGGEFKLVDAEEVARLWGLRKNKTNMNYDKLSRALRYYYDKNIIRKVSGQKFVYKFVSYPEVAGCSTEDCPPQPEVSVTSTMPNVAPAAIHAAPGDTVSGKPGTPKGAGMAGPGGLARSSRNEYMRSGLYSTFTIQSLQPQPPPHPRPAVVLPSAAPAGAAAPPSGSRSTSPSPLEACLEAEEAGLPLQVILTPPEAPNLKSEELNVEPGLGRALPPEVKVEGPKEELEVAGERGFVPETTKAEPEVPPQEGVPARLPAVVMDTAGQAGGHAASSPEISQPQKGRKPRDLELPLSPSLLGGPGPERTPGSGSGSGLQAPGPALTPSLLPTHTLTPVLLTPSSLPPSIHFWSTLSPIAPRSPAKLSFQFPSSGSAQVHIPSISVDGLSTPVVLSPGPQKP
How it was run: as §1

GABPA = biological target: T3, GABPA (Homo sapiens, UniProt Q06546 1-454); conditions: protein: recombinant; tags: N-terminal GST; dsDNA, one strand shown
T3 sequence: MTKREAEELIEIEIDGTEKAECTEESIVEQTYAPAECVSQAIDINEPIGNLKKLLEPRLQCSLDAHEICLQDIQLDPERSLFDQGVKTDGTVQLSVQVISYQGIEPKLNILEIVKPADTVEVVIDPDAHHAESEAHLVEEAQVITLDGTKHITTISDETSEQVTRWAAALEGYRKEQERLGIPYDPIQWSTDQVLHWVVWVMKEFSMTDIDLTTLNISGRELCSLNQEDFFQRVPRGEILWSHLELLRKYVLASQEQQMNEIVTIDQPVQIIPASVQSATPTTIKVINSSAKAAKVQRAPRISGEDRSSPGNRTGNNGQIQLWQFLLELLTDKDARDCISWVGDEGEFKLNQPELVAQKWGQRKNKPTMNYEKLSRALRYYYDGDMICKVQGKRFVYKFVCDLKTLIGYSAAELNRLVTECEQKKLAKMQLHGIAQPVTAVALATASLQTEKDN
How it was run: as §1

ERG = biological target: T4, ERG (Homo sapiens, UniProt P11308 1-479); conditions: protein: recombinant; tags: N-terminal GST; dsDNA, one strand shown
T4 sequence: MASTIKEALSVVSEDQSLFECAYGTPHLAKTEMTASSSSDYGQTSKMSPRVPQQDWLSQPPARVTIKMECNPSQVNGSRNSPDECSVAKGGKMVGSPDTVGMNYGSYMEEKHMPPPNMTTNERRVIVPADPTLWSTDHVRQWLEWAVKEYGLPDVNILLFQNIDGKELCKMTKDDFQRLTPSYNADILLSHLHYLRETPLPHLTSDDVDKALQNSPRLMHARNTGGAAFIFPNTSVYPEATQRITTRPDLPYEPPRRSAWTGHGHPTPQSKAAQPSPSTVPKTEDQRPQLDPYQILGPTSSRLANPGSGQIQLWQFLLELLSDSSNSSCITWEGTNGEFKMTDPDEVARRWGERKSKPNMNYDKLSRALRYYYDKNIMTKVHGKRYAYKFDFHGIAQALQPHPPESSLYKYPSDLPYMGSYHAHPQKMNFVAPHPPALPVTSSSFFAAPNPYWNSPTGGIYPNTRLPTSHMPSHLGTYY
How it was run: as §1

ELF1 = ELF1 (Homo sapiens, UniProt P32519 1-619); conditions: protein: recombinant; tags: N-terminal GST; dsDNA, one strand shown
Sequence of ELF1 (P32519 whole entry): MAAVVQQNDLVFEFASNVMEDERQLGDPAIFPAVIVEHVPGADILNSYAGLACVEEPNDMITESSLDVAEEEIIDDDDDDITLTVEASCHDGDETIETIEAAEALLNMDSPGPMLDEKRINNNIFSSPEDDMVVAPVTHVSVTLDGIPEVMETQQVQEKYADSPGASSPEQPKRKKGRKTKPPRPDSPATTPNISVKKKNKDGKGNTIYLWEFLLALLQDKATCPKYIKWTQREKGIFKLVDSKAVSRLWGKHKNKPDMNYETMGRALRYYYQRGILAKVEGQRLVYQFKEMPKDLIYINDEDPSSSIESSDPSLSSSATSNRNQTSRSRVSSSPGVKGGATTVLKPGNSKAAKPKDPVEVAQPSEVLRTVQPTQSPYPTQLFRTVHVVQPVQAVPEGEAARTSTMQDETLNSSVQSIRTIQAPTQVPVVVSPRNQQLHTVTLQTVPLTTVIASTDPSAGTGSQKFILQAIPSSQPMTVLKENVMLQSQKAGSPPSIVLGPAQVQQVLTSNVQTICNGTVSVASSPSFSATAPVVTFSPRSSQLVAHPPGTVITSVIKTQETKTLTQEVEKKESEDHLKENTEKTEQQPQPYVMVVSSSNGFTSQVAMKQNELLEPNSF
How it was run: as §1

EHF = biological target: T5, EHF (Homo sapiens, UniProt Q9NZC4 1-300); conditions: protein: recombinant; tags: N-terminal GST; dsDNA, one strand shown
T5 sequence: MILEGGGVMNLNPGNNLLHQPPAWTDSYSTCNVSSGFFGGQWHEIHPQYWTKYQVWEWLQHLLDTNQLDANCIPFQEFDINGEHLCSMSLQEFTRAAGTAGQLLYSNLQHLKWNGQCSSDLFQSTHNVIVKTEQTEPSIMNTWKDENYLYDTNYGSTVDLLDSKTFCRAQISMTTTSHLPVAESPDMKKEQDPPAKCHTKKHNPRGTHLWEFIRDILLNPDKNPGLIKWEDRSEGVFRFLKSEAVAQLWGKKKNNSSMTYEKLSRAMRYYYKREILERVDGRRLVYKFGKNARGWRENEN
How it was run: as §1

SPI1 = SPI1 (Homo sapiens, UniProt P17947 1-270); conditions: protein: recombinant; tags: N-terminal GST; dsDNA, one strand shown
How it was run: as §1

SPIB = SPIB (Homo sapiens, UniProt Q01892 1-262); conditions: protein: recombinant; tags: N-terminal GST; dsDNA, one strand shown
Sequence of SPIB (Q01892 whole entry): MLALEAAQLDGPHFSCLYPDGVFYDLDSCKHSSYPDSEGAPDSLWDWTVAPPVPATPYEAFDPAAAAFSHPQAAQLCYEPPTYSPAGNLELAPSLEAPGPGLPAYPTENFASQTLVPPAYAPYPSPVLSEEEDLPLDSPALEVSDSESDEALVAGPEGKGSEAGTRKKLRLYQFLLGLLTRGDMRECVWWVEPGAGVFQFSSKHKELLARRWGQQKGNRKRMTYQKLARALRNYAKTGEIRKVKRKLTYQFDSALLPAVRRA
How it was run: as §1

ELK3 = biological target: T6, ELK3 (Homo sapiens, UniProt P41970 1-407); conditions: protein: recombinant; tags: N-terminal GST; dsDNA, one strand shown
T6 sequence: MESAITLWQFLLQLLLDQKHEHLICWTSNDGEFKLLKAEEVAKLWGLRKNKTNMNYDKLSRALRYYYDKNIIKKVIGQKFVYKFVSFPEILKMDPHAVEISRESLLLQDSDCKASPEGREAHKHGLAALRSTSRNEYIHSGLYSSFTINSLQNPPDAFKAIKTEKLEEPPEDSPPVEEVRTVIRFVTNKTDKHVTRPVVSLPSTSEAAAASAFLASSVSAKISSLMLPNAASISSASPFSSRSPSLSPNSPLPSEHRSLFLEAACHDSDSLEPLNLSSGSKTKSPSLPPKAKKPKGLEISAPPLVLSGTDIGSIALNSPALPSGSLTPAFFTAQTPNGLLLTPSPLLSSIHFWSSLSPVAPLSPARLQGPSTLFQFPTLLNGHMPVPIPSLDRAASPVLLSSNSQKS
How it was run: as §1

FEV = biological target: T7, FEV (Homo sapiens, UniProt Q99581 1-238); conditions: protein: recombinant; tags: N-terminal GST; dsDNA, one strand shown
T7 sequence: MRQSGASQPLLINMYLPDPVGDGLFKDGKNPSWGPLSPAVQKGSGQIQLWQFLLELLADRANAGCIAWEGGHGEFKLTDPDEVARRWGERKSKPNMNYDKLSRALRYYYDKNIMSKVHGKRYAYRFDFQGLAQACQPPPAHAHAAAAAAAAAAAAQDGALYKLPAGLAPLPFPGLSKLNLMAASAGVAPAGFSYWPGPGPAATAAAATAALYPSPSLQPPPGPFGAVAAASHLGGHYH
How it was run: as §1

ETV5 = ETV5 (Homo sapiens, UniProt P41161 1-510); conditions: protein: recombinant; tags: N-terminal GST; dsDNA, one strand shown
Sequence of ETV5 (P41161 whole entry): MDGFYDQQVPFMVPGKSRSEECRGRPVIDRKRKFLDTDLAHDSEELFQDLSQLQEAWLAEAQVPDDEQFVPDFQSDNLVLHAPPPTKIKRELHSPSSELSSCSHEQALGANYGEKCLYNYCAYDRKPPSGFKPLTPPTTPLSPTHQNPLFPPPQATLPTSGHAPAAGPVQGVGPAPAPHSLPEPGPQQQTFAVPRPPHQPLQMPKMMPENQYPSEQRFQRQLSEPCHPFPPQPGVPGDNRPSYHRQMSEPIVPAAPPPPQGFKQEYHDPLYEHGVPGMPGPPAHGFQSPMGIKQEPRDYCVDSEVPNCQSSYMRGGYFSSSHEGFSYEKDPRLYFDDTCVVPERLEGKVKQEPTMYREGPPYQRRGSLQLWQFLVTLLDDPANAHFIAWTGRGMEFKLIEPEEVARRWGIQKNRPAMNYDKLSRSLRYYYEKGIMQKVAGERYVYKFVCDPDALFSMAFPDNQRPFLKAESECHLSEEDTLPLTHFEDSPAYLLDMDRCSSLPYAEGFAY
How it was run: as §1

HSF1 = HSF1 (Homo sapiens, UniProt Q00613 1-529); conditions: protein: recombinant; tags: N-terminal GST; chain copies: 3; dsDNA, one strand shown
Sequence of HSF1 (Q00613 whole entry): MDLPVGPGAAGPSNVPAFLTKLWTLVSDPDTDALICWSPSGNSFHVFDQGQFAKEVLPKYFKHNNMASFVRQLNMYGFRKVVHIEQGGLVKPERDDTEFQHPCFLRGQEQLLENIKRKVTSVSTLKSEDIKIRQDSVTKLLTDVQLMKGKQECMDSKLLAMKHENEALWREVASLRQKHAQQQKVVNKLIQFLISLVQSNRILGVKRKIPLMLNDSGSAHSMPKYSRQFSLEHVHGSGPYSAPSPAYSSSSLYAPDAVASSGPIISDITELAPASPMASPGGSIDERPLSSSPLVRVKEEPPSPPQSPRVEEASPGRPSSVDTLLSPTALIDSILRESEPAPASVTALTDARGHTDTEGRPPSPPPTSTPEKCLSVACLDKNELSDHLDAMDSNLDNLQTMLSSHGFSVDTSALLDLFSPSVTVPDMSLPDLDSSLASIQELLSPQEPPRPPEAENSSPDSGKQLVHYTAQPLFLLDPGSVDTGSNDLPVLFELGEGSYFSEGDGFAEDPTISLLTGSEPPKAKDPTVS
How it was run: as §1

SPIC = biological target: T8, SPIC (Homo sapiens, UniProt Q8N5J4 1-248); conditions: protein: recombinant; tags: N-terminal GST; dsDNA, one strand shown
T8 sequence: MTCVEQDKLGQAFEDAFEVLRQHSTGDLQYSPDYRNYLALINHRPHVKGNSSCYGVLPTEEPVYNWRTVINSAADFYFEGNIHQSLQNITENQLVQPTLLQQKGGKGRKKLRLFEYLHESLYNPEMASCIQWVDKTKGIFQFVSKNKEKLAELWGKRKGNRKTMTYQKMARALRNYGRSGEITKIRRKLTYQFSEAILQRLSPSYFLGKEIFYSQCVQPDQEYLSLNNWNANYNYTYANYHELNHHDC
How it was run: as §1

ELF4 = ELF4 (Homo sapiens, UniProt Q99607 1-663); conditions: protein: recombinant; tags: N-terminal GST; dsDNA, one strand shown
Sequence of ELF4 (Q99607 whole entry): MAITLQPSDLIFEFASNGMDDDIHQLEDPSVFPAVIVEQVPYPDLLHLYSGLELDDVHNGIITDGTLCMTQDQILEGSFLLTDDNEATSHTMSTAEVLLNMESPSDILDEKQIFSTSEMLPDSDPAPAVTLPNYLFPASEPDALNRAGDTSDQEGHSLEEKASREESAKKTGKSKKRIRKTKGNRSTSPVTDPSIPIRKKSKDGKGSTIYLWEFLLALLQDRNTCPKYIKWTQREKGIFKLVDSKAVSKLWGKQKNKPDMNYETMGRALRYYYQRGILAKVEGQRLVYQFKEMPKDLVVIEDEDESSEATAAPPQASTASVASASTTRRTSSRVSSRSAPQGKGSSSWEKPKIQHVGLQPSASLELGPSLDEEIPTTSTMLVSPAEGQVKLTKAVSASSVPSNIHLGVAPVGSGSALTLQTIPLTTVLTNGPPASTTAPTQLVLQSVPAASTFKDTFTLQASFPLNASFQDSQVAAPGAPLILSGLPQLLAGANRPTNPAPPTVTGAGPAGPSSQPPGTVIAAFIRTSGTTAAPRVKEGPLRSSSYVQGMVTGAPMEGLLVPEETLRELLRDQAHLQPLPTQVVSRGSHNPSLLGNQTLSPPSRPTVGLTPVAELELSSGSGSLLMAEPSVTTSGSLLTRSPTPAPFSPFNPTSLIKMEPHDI
How it was run: as §1

ELK4 = biological target: T9, ELK4 (Homo sapiens, UniProt P28324-2 1-405); conditions: protein: recombinant; tags: N-terminal GST; dsDNA, one strand shown
T9 sequence: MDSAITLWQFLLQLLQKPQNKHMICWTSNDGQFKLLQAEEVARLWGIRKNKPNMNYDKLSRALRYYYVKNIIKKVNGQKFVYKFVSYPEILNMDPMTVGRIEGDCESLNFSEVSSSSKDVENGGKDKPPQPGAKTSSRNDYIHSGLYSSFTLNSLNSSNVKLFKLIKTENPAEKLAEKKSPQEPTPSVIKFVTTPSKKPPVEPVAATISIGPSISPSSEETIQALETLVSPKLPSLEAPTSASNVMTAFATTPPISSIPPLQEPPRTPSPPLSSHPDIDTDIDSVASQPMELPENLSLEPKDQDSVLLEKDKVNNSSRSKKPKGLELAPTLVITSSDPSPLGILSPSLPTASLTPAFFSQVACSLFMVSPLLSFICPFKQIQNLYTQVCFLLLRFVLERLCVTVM
How it was run: as §1

ETV2 = biological target: T10, ETV2 (Homo sapiens, UniProt O00321 1-342); conditions: protein: recombinant; tags: N-terminal GST; dsDNA, one strand shown
T10 sequence: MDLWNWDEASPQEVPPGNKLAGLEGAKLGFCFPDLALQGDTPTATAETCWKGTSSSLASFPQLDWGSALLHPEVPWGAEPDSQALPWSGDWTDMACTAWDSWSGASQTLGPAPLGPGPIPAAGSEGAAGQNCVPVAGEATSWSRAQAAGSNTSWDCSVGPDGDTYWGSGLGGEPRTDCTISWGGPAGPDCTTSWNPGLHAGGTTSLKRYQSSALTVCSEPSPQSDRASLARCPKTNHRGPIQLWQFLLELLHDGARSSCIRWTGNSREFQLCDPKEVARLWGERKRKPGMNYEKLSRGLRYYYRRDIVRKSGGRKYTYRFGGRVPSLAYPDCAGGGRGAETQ
How it was run: as §1

ELF3 = biological target: T11, ELF3 (Homo sapiens, UniProt P78545 1-371); conditions: protein: recombinant; tags: N-terminal GST; dsDNA, one strand shown
T11 sequence: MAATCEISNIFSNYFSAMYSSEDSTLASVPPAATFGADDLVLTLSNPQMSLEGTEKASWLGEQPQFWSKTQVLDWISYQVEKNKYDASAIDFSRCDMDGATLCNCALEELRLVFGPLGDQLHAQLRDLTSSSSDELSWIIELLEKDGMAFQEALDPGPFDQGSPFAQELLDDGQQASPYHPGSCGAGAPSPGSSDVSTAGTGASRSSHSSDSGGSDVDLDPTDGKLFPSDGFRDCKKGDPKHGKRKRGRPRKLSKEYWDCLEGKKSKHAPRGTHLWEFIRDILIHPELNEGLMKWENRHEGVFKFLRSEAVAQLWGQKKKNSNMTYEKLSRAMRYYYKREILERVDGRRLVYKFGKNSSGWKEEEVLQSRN
How it was run: as §1

CRX = CRX (Homo sapiens, UniProt O43186 1-299); conditions: protein: recombinant; tags: N-terminal GST; dsDNA, one strand shown
Sequence of CRX (O43186 whole entry): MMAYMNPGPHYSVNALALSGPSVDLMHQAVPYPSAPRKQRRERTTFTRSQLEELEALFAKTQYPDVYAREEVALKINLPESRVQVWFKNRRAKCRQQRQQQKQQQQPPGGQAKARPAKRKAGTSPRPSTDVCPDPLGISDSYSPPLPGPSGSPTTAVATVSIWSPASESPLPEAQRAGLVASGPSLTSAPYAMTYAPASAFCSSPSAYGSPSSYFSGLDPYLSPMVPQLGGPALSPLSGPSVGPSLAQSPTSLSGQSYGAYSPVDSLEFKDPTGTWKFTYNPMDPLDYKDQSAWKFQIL
How it was run: as §1

ETV1 = ETV1 (Homo sapiens, UniProt P50549 1-477); conditions: protein: recombinant; tags: N-terminal GST; dsDNA, one strand shown
Sequence of ETV1 (P50549 whole entry): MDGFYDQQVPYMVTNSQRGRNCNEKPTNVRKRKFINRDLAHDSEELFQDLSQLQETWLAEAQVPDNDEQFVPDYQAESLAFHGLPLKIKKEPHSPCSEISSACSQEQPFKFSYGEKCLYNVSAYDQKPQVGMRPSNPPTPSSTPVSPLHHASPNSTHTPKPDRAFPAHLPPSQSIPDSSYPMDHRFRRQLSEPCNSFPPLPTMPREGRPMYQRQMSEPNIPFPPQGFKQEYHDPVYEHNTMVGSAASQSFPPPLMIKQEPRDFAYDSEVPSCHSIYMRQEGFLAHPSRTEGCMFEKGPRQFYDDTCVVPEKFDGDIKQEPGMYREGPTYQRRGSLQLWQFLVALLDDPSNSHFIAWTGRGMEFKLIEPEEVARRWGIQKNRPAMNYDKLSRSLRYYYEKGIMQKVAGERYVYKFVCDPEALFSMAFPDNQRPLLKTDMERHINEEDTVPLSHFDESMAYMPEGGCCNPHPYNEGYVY
How it was run: as §1

With TCTATC the binding signal (FLI1) was 1.25 fold enrichment (6-mer frequency, TF over GST control), the binding signal (ELK1) was 1.27 fold enrichment (6-mer frequency, TF over GST control) and the binding signal (GABPA) was 1.21 fold enrichment (6-mer frequency, TF over GST control). For the same sequence, the binding signal (ERG) was 1.21 fold enrichment (6-mer frequency, TF over GST control), the binding signal (ELF1) was 1.25 fold enrichment (6-mer frequency, TF over GST control) and the binding signal (EHF) was 1.19 fold enrichment (6-mer frequency, TF over GST control). For the same sequence, the binding signal (SPI1) was 1.22 fold enrichment (6-mer frequency, TF over GST control), the binding signal (SPIB) was 1.17 fold enrichment (6-mer frequency, TF over GST control) and the binding signal (ELK3) was 1.37 fold enrichment (6-mer frequency, TF over GST control). The binding signal (FEV) was 1.16 fold enrichment (6-mer frequency, TF over GST control), the binding signal (ETV5) was 1.19 fold enrichment (6-mer frequency, TF over GST control) and the binding signal (HSF1) was 1.43 fold enrichment (6-mer frequency, TF over GST control). The binding signal (SPIC) was 1.23 fold enrichment (6-mer frequency, TF over GST control), the binding signal (ELF4) was 1.25 fold enrichment (6-mer frequency, TF over GST control) and the binding signal (ELK4) was 1.24 fold enrichment (6-mer frequency, TF over GST control). For the same sequence, the binding signal (ETV2) was 1.27 fold enrichment (6-mer frequency, TF over GST control), the binding signal (ELF3) was 1.29 fold enrichment (6-mer frequency, TF over GST control) and the binding signal (CRX) was 1.32 fold enrichment (6-mer frequency, TF over GST control). For the same sequence, the binding signal (ETV1) was 1.16 fold enrichment (6-mer frequency, TF over GST control).
